DT40 TDP1 CPT: qHTS for Inhibitors of human tyrosyl-DNA phosphodiesterase 1 (TDP1): qHTS in cells in presence of CPT. chicken DT40 Tdp1-/-;hTDP1 cells + 20 nM CPT, ATP luminescence, 48 h. 12% of 420,000 active. Potency, µM (titrated, usually from 46.2 µM), for the others: top-dose activity change, negative = growth inhibition, most hits filed as inhibitors; also: nearly all actives have a fitted effect of over 55% in size
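Cell growth measured by CellTiter-Glo luminescence after a minimum 48 h, 37 C compound exposure with 20 nM CPT in Tdp1-knockout DT40 cells stably expressing hTDP1, seeded 400/well; qHTS titration format.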
VP16 counter: VP16 counterscreen qHTS for inhibitors of ROR gamma transcriptional activity. Drosophila S2 Gal4-VP16 UAS-luciferase, luminescence, 20 h. Potency, µM (series often up to 53.6 µM), inactives show top-dose activity, negative = inhibition, most hits filed as inhibitors. 3.5% of 310,000 active;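 also: Gal4-VP16 expression switched on by copper sulfate through the metallothionein promoter; nearly all actives have a fitted effect of over 50% in size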
TDP1 inh: qHTS Assay for Inhibitors of Tyrosyl-DNA Phosphodiesterase (TDP1); Potency, µM (top dose mostly 130 µM), for the others: at the highest dose activity change, negative = inhibition, actives largely listed as inhibitors; recombinant TDP1, AlphaScreen DNA substrate cleavage; Tyrosyl-DNA phosphodiesterase 1 (Homo sapiens), Q9NUW8; 0.28% of 350,000 active; also: nearly all actives have a fitted effect of over 40% in size
Target sequence (Q9NUW8 whole entry, looked up): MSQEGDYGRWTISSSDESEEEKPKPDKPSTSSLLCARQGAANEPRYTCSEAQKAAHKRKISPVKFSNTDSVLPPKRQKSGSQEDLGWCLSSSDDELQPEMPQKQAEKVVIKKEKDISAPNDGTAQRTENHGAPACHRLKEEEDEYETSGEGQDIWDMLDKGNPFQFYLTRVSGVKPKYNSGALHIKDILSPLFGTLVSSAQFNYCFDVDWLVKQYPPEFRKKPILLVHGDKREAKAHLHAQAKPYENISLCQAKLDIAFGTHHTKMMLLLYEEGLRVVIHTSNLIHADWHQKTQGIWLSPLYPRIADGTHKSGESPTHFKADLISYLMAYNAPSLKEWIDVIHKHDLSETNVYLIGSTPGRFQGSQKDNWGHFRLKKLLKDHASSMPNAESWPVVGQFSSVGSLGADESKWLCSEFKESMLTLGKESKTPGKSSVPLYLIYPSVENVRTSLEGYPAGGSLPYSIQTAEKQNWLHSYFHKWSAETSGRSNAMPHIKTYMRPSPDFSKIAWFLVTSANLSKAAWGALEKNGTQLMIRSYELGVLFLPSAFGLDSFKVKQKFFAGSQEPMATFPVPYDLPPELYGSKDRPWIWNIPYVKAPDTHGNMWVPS
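E. coli-derived human Tdp1, 1 nM final. Cpd preinc 15 min RT; substrate 15 nM final, 5 min RT; AS bead mix 10 ug/ml final, 10 min RT. Signal loss = tyrosine-FITC cleavage. No-enzyme wells = max signal.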
TDP1 cell noCPT: qHTS for Inhibitors of human tyrosyl-DNA phosphodiesterase 1 (TDP1): qHTS in cells in absence of CPT. AID 686978, 2013. Potency, µM (titrated, usually from 46.2 µM), for inactives: at the top dose activity change, negative = growth inhibition, hits mostly inhibitors. 15% of 420,000 active. DT40 Tdp1-/- hTDP1 cells, no CPT, ATP luminescence, 48 h; also: nearly all actives have a fitted effect of over 55% in size
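Seeded 400 DT40-hTDP1 cells/well (vehicle DMSO, no 20 nM CPT); pinned compounds; ≥48 hr at 37 °C; CellTiter-Glo luminescence as viability measure.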
RORgamma inh: qHTS for inhibitors of ROR gamma transcriptional activity; Nuclear receptor ROR-gamma (Mus musculus), P51450; Drosophila S2 Gal4-RORgamma UAS-luciferase reporter, 20 h; Potency, µM (highest dose often 53.6 µM), for inactives: at the highest dose activity change, negative = inhibition, usual class: inhibitors; 5.4% of 310,000 active; also: nearly all actives have a fitted effect of over 60% in size
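Luciferase reporter read in Schneider cells carrying Gal4-RORγ (mouse) and UAS-Photinus luciferase; cells given compound 1 h before 700 uM copper sulfate induction, then incubated 20 h at ambient temperature.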
Active calls of the source: *; ? = inconclusive; nt = not tested or not shown; [ ] = remark or other dose. Most compounds without a hit are left out; they make up all but 19% or so of the library. Calls follow the shape of the dose curve; as a rule, active = well fitted curve in the direction sought with a large enough effect; inconclusive = small, poorly fitted or top-dose-only effect, or another doubt; inactive = no such curve, though single readings can be large; an effect the other way counts as inactive or inconclusive. % is scaled to controls: 0 for no effect and ±100 for the full control effect; potency is read from the fitted curve at half-maximal effect.

SMILES	DT40 TDP1 CPT	VP16 counter	TDP1 inh	TDP1 cell noCPT	RORgamma inh
Cc1ccc(N2CCN(Cc3ccccc3)CC2=O)c(C)c1	-28%	1%	nt	-29%	22%
O=C(O)CCS(=O)(=O)Cc1ccccc1F	-4%	-9%	1%	-8%	15%
Cc1cc2nc(-c3ccc(OCc4ccccc4Cl)cc3)cc(C(F)(F)F)n2n1	?	nt	5%	?	nt
COC(=O)c1ccc(NC(=O)c2nc(S(=O)(=O)Cc3ccccc3F)ncc2Cl)cc1	0.71µM*	nt	nt	0.89µM*	nt
COc1cccc(CNC(=O)CC(NC(C)=O)c2ccccc2)c1 (configuration not stated)	2%	-10%[10 µM]	8%	-18%	15%
Cc1ccc(-c2cc(C(=O)N3CCOCC3)no2)cc1	-10%	14µM*	nt	-1%	7.9µM*
Cc1cc(/C=C2\SC(=O)NC2=O)c(C)n1-c1ccc(N(C)C)cc1	15%	1%	nt	1%	15%
CCCCn1c(-c2c(Cl)c(C)nn2C)n[nH]c1=S	1%	-2%	0%	2%	2.2µM*
CCOC(=O)c1ccc(NC(=O)CSc2nnc(CNC(=O)c3ccc(OC)cc3)n2CC)cc1	2%	nt	8%	-26%	nt
CCCc1c(-c2cccc(F)c2)ncn1Cc1ccccc1OC	9.2µM*	nt	nt	8.2µM*	nt
CCOC(=O)c1cc([N+](=O)[O-])sc1N	-28%	-2%	2%	-16%	2%
Cc1c(C(=O)N(C)Cc2ccccc2)sc2nc(-c3ccc(F)cc3)cn12	?	nt	4%	?	nt
C=CCn1c(SCC(=O)NC(=O)Cc2ccccc2)nnc1-c1ccccc1F	-2%	nt	0%	-18%	nt
Cc1nc(N2N=C(c3ccc(Cl)cc3)CC2c2ccco2)sc1C(=O)N(C)C (configuration not stated)	21µM*	-20%	-2%	16µM*	14%
COc1ccc(C=C2Cc3ccccc3C2=O)cc1	-11%	nt	nt	?	nt
COC(=O)c1ncccc1SC	-13%	-4%	2%	-20%	0%
O=C(CCS(=O)(=O)Cc1ccc(Cl)cc1)NCCCN1CCN(c2ccccc2F)CC1	11µM*	-11%	-5%	?	0%
C=CCn1c(=O)c(C(=O)NC(C)c2ccccc2)c(O)c2ccccc21 (configuration not stated)	?	nt	-7%	-21%	nt
COc1cc(/C=C2\C=Cc3ccccc32)cc(OC)c1OC	?	nt	nt	16µM*	nt
CCCCn1nnnc1C(c1cc2ccccc2o1)N1CCN(CC(=O)N2CCCC2)CC1 (configuration not stated)	-18%	nt	nt	?	nt
CCOc1cc(/C=C/C(=O)c2ccc(C)cc2)ccc1OCC(=O)N(C)C	18µM*	4%	4%	21µM*	?
CCCNC(=O)c1ccc(N2CCC3(CC2)CC(c2ccccc2)=NO3)c(NC(=O)Cc2ccc(F)cc2)c1	?	-4%	nt	18µM*	28%
COc1cc(NC(=O)c2cccc(C)c2)ccc1NC(=O)c1cc2ccccc2o1	?	13µM*	nt	3.7µM*	?
CCc1nc2ccccc2n1Cc1ccc(OC)c(OC)c1	?	-10%	3%[56.1 µM]	?	-26%
O=C(C[C@H]1C/C=C\CC[C@H](Cc2ccc(F)cc2)C(=O)OC[C@H]2CCCN2C1=O)N[C@@H](CO)Cc1ccccc1	?	nt	0%	15µM*	nt
SMILES	DT40 TDP1 CPT	VP16 counter	TDP1 inh	TDP1 cell noCPT	RORgamma inh
COc1ccc(CNC(=O)CCCN2C(=O)CSc3c2c(C)nn3-c2ccccc2)cc1	?	nt	5%	?	nt
O=C(COC(=O)c1ccc(O)cc1O)N=c1sccn1Cc1ccccc1Cl	?	nt	-4%	?	nt
C[C@H]1COc2cc(N3CCC[C@@H]3CO)ccc2S(=O)(=O)N1	-4%	nt	nt	-9%	nt
COC(=O)c1cnc(Nc2nc(C(N)c3ccccc3Cl)cs2)nc1C(F)(F)F (configuration not stated)	?	nt	nt	26µM*	nt
c1ccc(-c2cc(-c3nc(-c4ccccn4)no3)c3ccccc3n2)cc1	9.2µM*	nt	nt	8.2µM*	nt
C/C(=N\NC(=O)c1ccccc1)c1cccc(Br)c1	-31%	?	4%	-18%	-121%
COCCCNC(=O)c1cn(CC(C)C)c(=O)c2c1c1ccccc1n2C	?	5%	5%	-25%	-2%
CCCn1c(=O)c(C(=O)NCCc2ccc(Cl)cc2)c(O)c2ccccc21	?	?	-5%	?	14µM*
CN(C)S(=O)(=O)Nc1cc(Cl)cc(Cl)c1	18µM*	2%[10 µM]	-3%	?	-7%
C=CCOc1ccc(CNn2cn[nH]c2=S)cc1OCC	2%	-13%	5%	0%	11µM*
Cc1ccc(C(=O)NCc2cccnc2)o1	13%	2%	4%[56.1 µM]	15%	-9%
O=C(NCCc1ccccc1)c1ccc2c(c1)OCCO2	-8%	1.3µM*	2%	-15%	1.4µM*
CCOc1ccc(-c2nc(CSCC(=O)NCc3ccc(Cl)cc3)c(C)o2)cc1	?	nt	3%	?	nt
COC(=O)N/N=C(/c1ccccc1)C1CCCCC1	nt	6%	-5%	nt	-3%
Cc1ccc(NC(=O)c2cc(-c3ccc(C)o3)nc3ccccc23)cc1	?	-3%	2%	?	-6%

Compound activity from PubChem.
